Results taken from article PMC4336329 (PLoS ONE, 2015).
Out of some 310,000 compounds screened, about 14,000 (4.5%) showed an effect of 50% or more. The effect is printed as a negative number. Many of the other results were omitted from the sample, so strong results are more common in it than they were.

biological target: human ether-à-go-go-related gene (hERG) potassium channel (human, UniProt Q12809); experiment: primary screen, population patch clamp on CHO cells stably expressing hERG; higher = less effect of the substance
Sequence (Q12809 whole entry, looked up): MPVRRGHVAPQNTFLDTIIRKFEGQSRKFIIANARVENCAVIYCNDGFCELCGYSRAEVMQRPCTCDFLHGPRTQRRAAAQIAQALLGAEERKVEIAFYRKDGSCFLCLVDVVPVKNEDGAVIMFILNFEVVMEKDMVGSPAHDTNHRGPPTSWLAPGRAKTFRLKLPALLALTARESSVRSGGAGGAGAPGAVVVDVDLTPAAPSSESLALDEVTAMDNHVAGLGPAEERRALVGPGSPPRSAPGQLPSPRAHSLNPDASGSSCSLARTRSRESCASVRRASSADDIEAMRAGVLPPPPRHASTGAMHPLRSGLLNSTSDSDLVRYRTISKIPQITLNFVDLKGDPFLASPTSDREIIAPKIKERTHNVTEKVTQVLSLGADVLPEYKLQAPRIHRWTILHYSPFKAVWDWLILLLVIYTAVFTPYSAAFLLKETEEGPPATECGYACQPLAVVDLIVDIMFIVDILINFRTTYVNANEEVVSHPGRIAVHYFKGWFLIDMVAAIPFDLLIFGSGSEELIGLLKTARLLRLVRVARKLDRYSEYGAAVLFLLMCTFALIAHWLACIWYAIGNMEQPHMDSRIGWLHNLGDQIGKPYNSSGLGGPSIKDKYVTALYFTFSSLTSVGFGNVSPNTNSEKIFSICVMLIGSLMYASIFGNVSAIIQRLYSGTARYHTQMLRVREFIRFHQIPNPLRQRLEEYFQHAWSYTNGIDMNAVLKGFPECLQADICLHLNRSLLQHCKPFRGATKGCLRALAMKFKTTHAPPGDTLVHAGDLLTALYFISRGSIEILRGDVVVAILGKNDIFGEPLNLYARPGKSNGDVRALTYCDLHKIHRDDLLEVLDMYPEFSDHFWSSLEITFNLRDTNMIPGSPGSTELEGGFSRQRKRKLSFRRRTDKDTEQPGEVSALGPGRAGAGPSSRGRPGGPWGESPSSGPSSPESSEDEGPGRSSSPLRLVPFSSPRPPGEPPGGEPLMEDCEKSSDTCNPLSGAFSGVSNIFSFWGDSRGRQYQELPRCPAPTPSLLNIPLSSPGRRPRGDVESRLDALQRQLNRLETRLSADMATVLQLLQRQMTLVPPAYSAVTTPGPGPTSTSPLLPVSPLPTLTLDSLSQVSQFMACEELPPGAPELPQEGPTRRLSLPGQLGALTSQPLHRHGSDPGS
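Note: peak tail current of the secondary pulse compared with the same well before compound.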

Going from `COc1cc(CN2CCCC(C(=O)c3ccc(SC)cc3)C2)cc(Cl)c1O` (stereo not shown) to `COc1cc(CN2CCCC(C(=O)c3sccc3C)C2)cc(Cl)c1O` (stereo not shown), the “hERG current change (%, negative = inhibition) at 10uM” value rises from -72.8% to -53.8%.

Going from `COc1cc(OC)c(OC)cc1CN1CCCC(C(=O)c2sccc2C)C1` (stereo not shown) to `COc1cc(CN2CCCC(C(=O)c3sccc3C)C2)cc(OC)c1O` (stereo not shown), the “hERG current change (%, negative = inhibition) at 10uM” value rises from -63.4% to -47.8%.

Compared with `COc1ccc(O)c(CN2CCCC(C(=O)c3sccc3C)C2)c1` (stereo not shown), `COc1ccc(OC)c(CN2CCCC(C(=O)c3sccc3C)C2)c1` (stereo not shown) is lower in “hERG current change (%, negative = inhibition) at 10uM” value: 9.89% for the first, -63.9% for the second.

Going from `Cc1ccc(CN2CCCC(C(=O)c3sccc3C)C2)o1` (stereo not shown) to `CCc1ccc(CN2CCCC(C(=O)c3sccc3C)C2)o1` (stereo not shown), the “hERG current change (%, negative = inhibition) at 10uM” value rises from -11% to 2.99%.

Going from `COCc1ccc(CN2CCCC(C(=O)c3sccc3C)C2)o1` (stereo not shown) to `COc1ccc(CN2CCCC(C(=O)c3sccc3C)C2)cc1O` (stereo not shown), the “hERG current change (%, negative = inhibition) at 10uM” value falls from 5.56% to -71.9%.

Going from `CCOC(=O)C1CCCN(Cc2cc(OC)c(O)c(OC)c2)C1` (stereo not shown) to `COc1cc(CN2CCCC(C(=O)c3ccc(C(C)(C)C)cc3)C2)cc(OC)c1O` (stereo not shown), the “hERG current change (%, negative = inhibition) at 10uM” value falls from -2.31% to -47.3%.

Compared with `O=C(CCn1cnc2ccccc2c1=O)Nc1ccc2c(c1)OCCO2`, `COc1cccc(NC(=O)c2nn(C)c3c2CS(=O)(=O)c2ccccc2-3)c1` is lower in “hERG current change (%, negative = inhibition) at 10uM” value: 15.1% for the first, 8.68% for the second.

Going from `Cc1cc(C(=O)N(C)C2CCCCC2)no1` to `Cc1ccsc1C(=O)C1CCCN(CCO)C1` (stereo not shown), the “hERG current change (%, negative = inhibition) at 10uM” value falls from 11.7% to 5.34%.

Going from `CC(=O)O[C@H]1CC[C@@]2(C)[C@@H](CC[C@@H]3[C@@H]2CC[C@]2(C)[C@@H](C(C)(C)O)C[C@@H]32)C1` to `COC(=O)CNC(=O)C12CC3CC(C1)CC(c1ccc(C)cc1)(C3)C2`, the “hERG current change (%, negative = inhibition) at 10uM” value rises from 9.09% to 12.9%.

Going from `CC(C)(C)S(=O)(=O)/C(C#N)=N/Nc1ccc(C#N)cc1` to `COC(=O)Cc1ccc(NC(C)=O)cc1`, the “hERG current change (%, negative = inhibition) at 10uM” value falls from 22.1% to 8.79%.

Compared with `CN(CCc1ccccn1)C(=O)Nc1ccc(F)cc1`, `O=C(Cc1ccccc1)NCCc1cnc[nH]1` is higher in “hERG current change (%, negative = inhibition) at 10uM” value: 12.7% for the first, 17.4% for the second.

Compared with `COc1ccccc1/C=N/Nc1nc(C)c(C(C)=O)s1`, `COc1ccc(Cc2nnc(NC(=O)c3ccco3)s2)cc1OC` is higher in “hERG current change (%, negative = inhibition) at 10uM” value: 5% for the first, 5.42% for the second.

Going from `CC(Oc1ccccc1)C(=O)N1CCC2(CC1)Oc1ccc(F)cc1C(=O)C21CC(c2cccnc2)=NO1` (stereo not shown) to `OCC1(CCOc2ccccc2)CCN(Cc2cn[nH]c2-c2ccc(F)cc2)CC1`, the “hERG current change (%, negative = inhibition) at 10uM” value falls from -20.5% to -71.6%.

First: [Cl-].c1ccc(COc2ccc(-c3sc(Nc4ccccc4)n[n+]3-c3ccccc3)cc2)cc1
Second: O=C(NCc1ccccn1)C1CCN(Cc2cccc(OCc3ccccc3)c2)CC1.O=C(O)C(=O)O
The “hERG current change (%, negative = inhibition) at 10uM” value of the first is lower: -43.9% for the first, -35.7% for the second.

First: O=C(CSc1nc(C(F)(F)F)cc(=O)[nH]1)N1CCCC1
Second: OCCC1CN(Cc2nc3ccc(F)cc3[nH]2)CCN1C1CCCC1 (stereo not shown)
The “hERG current change (%, negative = inhibition) at 10uM” value of the first is higher: 19% for the first, -15.9% for the second.

First: Cc1ccc(NCc2ccco2)cc1C.O=C(O)C(=O)O
Second: CCN(CC)C(=O)C1CCN(Cc2cccc(OCc3ccccc3)c2)CC1.O=C(O)C(=O)O
The “hERG current change (%, negative = inhibition) at 10uM” value of the first is higher: 1.93% for the first, -39.6% for the second.

Going from `Cc1onc(-c2c(Cl)cccc2Cl)c1C(=O)Nc1nc(C(C)(C)C)cs1` to `COCCN(Cc1cc2ccc(C)c(C)c2nc1Cl)C(=O)N1CCOCC1`, the “hERG current change (%, negative = inhibition) at 10uM” value rises from -26.4% to -11%.

Compared with `Cc1nc(CCNC(=O)CC2C(=O)NCCN2Cc2ccc(F)cc2)sc1C` (stereo not shown), `OCC1(CCOc2ccccc2)CCN(Cc2nc3ccc(F)cc3[nH]2)CC1` is lower in “hERG current change (%, negative = inhibition) at 10uM” value: 12.3% for the first, -55% for the second.

Compared with `O=C(OCc1cccc([N+](=O)[O-])c1)c1ccc2ccccc2n1`, `O=C(NCCCc1ccccc1)c1cccc([N+](=O)[O-])c1` is lower in “hERG current change (%, negative = inhibition) at 10uM” value: 7.33% for the first, -23% for the second.

First: CC(C)C(OC(=O)CN1C(=O)c2ccccc2C1=O)C(=O)NC1CCCC1 (stereo not shown)
Second: NC(=O)C1CCN(Cc2ccc(OCc3ccccc3)cc2)CC1.O=C(O)C(=O)O
The “hERG current change (%, negative = inhibition) at 10uM” value of the first is higher: 18.7% for the first, -29.5% for the second.

Compared with `C=CCn1c(O)c(C=NCCCOc2ccc(CC)cc2)c(=O)[nH]c1=S`, `C=CCN(CC=C)C(=O)C1CCN(Cc2ccc(OCc3ccccc3)cc2)CC1.O=C(O)C(=O)O` is lower in “hERG current change (%, negative = inhibition) at 10uM” value: 21.8% for the first, -68% for the second.

Going from `CCCCN(C)C(=O)C1CCN(Cc2ccc(OCc3ccccc3)cc2)CC1.O=C(O)C(=O)O` to `CCCCN(C)C(=O)C1CCN(Cc2cccc(OCc3ccccc3)c2)CC1.O=C(O)C(=O)O`, the “hERG current change (%, negative = inhibition) at 10uM” value rises from -73.4% to -67.7%.

Going from `CCN(CC)C(=O)C1CCN(Cc2ccc(OCc3ccccc3)cc2)CC1.O=C(O)C(=O)O` to `OCC1(CCOc2ccccc2)CCN(Cc2cn[nH]c2-c2ccccc2)CC1`, the “hERG current change (%, negative = inhibition) at 10uM” value falls from -48.7% to -74.4%.

Going from `COc1ccc(COC(=O)Nc2cn(C)nc2C(F)(F)F)cc1` to `COc1ccc(C(=O)NCC(C)NC(=O)c2ccc(OC)c(OC)c2)cc1OC` (stereo not shown), the “hERG current change (%, negative = inhibition) at 10uM” value rises from -7.76% to 13.8%.

Compared with `C=C(C)C(=O)N1CC2(CC(c3cccc(NC(=O)COc4ccc(Cl)cc4)c3)=NO2)C[C@@H]1C(N)=O` (stereo partly shown), `Cc1ccccc1CC1(CO)CCCN(Cc2cn[nH]c2-c2ccccc2)C1` (stereo not shown) is lower in “hERG current change (%, negative = inhibition) at 10uM” value: -15.3% for the first, -23.9% for the second.

Compared with `CN1Cc2c(N3CCOCC3)nc(SCCC#N)c(C#N)c2CC1(C)C`, `OCC1(CC2CCCCO2)CCN(Cc2nc3ccccc3[nH]2)CC1` (stereo not shown) is higher in “hERG current change (%, negative = inhibition) at 10uM” value: -2.45% for the first, 18% for the second.

Compared with `c1ccc2[nH]c(CSc3nccs3)nc2c1`, `O=C(Cn1cnc2c(nnn2Cc2ccccc2)c1=O)c1ccccc1` is lower in “hERG current change (%, negative = inhibition) at 10uM” value: -6.76% for the first, -8% for the second.

In the case of `CC1CCN(CC(=O)Nc2ccc(S(=O)(=O)N3C(C)CCCC3C)cc2)CC1` (stereo not shown), the “hERG current change (%, negative = inhibition) at 10uM” value is reported as 3.93%.
